Experimental data published in PubChem BioAssay (NCI).
Several values for one entry are separate records, joined by “and”; a condition that tells them apart may be missing. Identical values can stand only once. About 83,000 compounds went through this panel and 20% of them were active in at least one assay; those are over-represented in the sample as a whole.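 The test compound was applied at a single concentration to cells in 96-well plates for 48 hours, and percent growth was recorded.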 Unmarked numbers belong to inactive results. Activity calls are given as the source filed them. The calls were made as follows: active = growth percent below 10; inactive = the rest.

How the values were obtained:
Assay in all cases: NCI-60 one-dose screen, 48 h (100 = growth as untreated, 0 = no growth, -100 = all killed)
Details in all cases: 10 µM unless noted
[1] = system: SK-MEL-2 melanoma
[2] = system: EKVX NSCLC
[3] = system: SN12C renal
[4] = system: UO-31 renal
[5] = system: TK-10 renal
[6] = system: ACHN renal
[7] = system: CAKI-1 renal
[8] = system: HL-60(TB) leukemia
[9] = system: CCRF-CEM leukemia
[10] = system: A498 renal

| SMILES | growth [1] | growth [2] | growth [3] | growth [4] | growth [5] | growth [6] | growth [7] | growth [8] | growth [9] | growth [10] |
| --- | --- | --- | --- | --- | --- | --- | --- | --- | --- | --- |
| CO/N=C1\CC[C@]2(C)[C@H]3CC[C@]4(C)C(=O)CC[C@H]4[C@@H]3C[C@@H]3SC(N)=N[C@@]32C1 | 96.5% | 91.8% | 107% | 77.9% | 116% | 100% | 74.3% | 91.9% | 98.7% | – |
| NC1CN2CCC1CC2 (stereo not given) | 100% | 96.5% | 108% | 80.3% | 98.2% | 93% | 86.7% | 84.9% | 93% | 97.8% |
| CC[C@H](C)[C@H](NC(=O)[C@H]1CCCCN1C)C(=O)N(C)[C@H](CCc1nc(C(=O)N[C@@H](Cc2ccccc2)C[C@H](C)C(=O)O)cs1)C(C)C | 32.3% | 47.7% | 46.8% | 49% | 49.4% | 47% | 51.2% | -34.5% (active) | 14.9% | -7.5% (active) |
| CCN1C(=O)NC(=O)C(C)(N2C(=O)c3c(F)c(F)c(F)c(F)c3C2=O)C1=O (stereo not given) | 16.8% | 104% | 33.6% | 25.1% | 34.5% | -57.7% (active) | -46.7% (active) | -70.3% (active) | 19.5% | – |
| C[C@]12CC[C@@H](OC(=O)N(CCCl)N=O)C[C@@H]1CC[C@@H]1[C@@H]2CC[C@]2(C)C(=O)CC[C@@H]12 | 37.8% | 59.8% | 43% | 49.9% | 81.8% | 21.7% | 20.7% | -21.8% (active) | – | – |
| CC1(C)S[C@H]2CC[C@H]3OC(=O)[C@@H]1N23 | 94.4% | 88.4% | 119% | 53.9% | 91.9% | 114% | 66.6% | 60.9% | 82.9% | – |
| O=NN1CCCCC1 | 105% | 126% | 98.7% | 98.8% | 110% | 101% | 107% | 110% | 104% | – |
| O=C(Cc1ccccc1)c1ccccc1 | 110% | 103% | 106% | 90.2% | 95.5% | 107% | 101% | 103% | 7.63% (active) | 63.6% |
| O=[N+]([O-])c1cc(Cl)c(Cl)cc1Cl | 143% and 119% | 106% and 113% | 94.6% and 108% | 104% and 95.4% | 120% | 104% and 109% | 100% and 107% | 114% | 105% and 106% | – |
| CCOC(=O)P(=O)(OCC)OCC | 113% | 124% | 101% | 92.3% | 107% | 105% | 119% | 113% | – | – |
| CCCC(C)SP(=S)(SC(C)CCC)SC(C)CCC (stereo not given) | 107% | 96.7% | 108% | 93% | 104% | 113% | 104% | 106% | 103% | 113% |
| COc1ccc(N)cc1OC | 106% | 111% | 89.2% | 90.5% | 120% | 100% | 99% | 114% | 98.6% | 100% |
| Cc1ccc(P(=O)(O)O)cc1 | 109% | 100% | 97.7% | 96.6% | 102% | 109% | 97.2% | 107% | 114% | 115% |
| CC[C@H](C)[C@H](NC(=O)[C@H]1CCCCN1C)C(=O)N(C)[C@H](C[C@@H](OC(C)=O)c1nc(C(=O)NC23C4C5C2C2C3C4C52C(=O)OC)cs1)C(C)C (stereo not given in full) | 39.7% | 36.2% | 32.5% | 33.4% | 36.7% | 16.2% | 28.9% | -32.8% (active) | 6.99% (active) | – |
| COc1ccc(C(C#N)C(C)=O)cc1 (stereo not given) | 103% | 108% | 102% | 90.4% | 96.8% | 99.8% | 95.3% | 110% | 98.6% | 96.8% |
| Cc1ccc(N2CCN(CCC#N)CC2)cc1 | 110% | 95.5% | 96% | 82.6% | 89.5% | 101% | 87.1% | 87% | 92% | – |
| CCCn1cc2c3c(cccc31)[C@H]1C[C@@H](C)CN(C)[C@@H]1C2 | 134% | 94.9% | 81.6% | 36.1% | 96.8% | 94.6% | 83.8% | – | 86.9% | 71.3% |
| COC(=O)C1=CCCN(C)C1 | 106% and 30.5% | 97.8% and 98.7% | 107% and 105% | 80.4% and 94% | 106% and 103% | 96.9% | 93.7% and 102% | 108% and 122% | 102% | 97.8% and 112% |
| CC[PH+](CC)CC.O=COC1OC([S-])C(OC=O)C(OC=O)C1OC=O.[Au+] (stereo not given) | -72.5% (active) | -41.2% (active) | -90.9% (active) | -91.2% (active) | -97.7% (active) | -99.7% (active) | -92.8% (active) | -33.3% (active) | -11.4% (active) | -82.2% (active) |
| N#CCCc1ccccc1 | 121% | 103% | 103% | 85% | 113% | 98.4% | 98.2% | 103% | 96.2% | – |
| CC[C@H](C)[C@H](NC(=O)CN(C)C)C(=O)N(C)[C@H](C[C@@H](OC(C)=O)c1nc(C(=O)NC23C4C5C2C2C3C4C52C(=O)OC)cs1)C(C)C (stereo not given in full) | 34% | 40.4% | 31.8% | 54.9% | 57.7% | – | 44.8% | -26.5% (active) | 6.24% (active) | -1.71% (active) |
| COc1cc(-c2ccc(N)c(OC)c2)ccc1N | 118% | 96% | 104% | 93.6% | 107% | – | 92.5% | 118% | 113% | 118% |
| CN(C)[C@@H]1C(=O)C(C(N)=O)=C(O)[C@@]2(O)C(=O)C3=C(O)c4c(O)ccc(Cl)c4[C@@](C)(O)[C@H]3C[C@@H]12 | 81.6% and 24.7% | 111% and 98.3% | 93.7% and 103% | 55.1% and 82.1% | 86.9% | – | 73.1% and 99.6% | 100% | 94.1% and 101% | 92.2% and 110% |
| CCC1(NC(=O)c2cc(F)c(F)c(F)c2F)C(=O)NC(=O)N(C(C)C)C1=O (stereo not given) | 68.4% | 93.1% | 81.7% | 68.2% | 123% | – | 93.6% | -22.6% (active) | – | 98.2% |
| NC(N)=NC(N)=Nc1ccc(Cl)cc1 | 111% | 93% | 103% | 95.2% | 115% | 93.9% | – | 48.4% | 89.7% | – |
